# Reference: PubChem BioAssay AID1345085 (National Center for Advancing Translational Sciences (NCATS), 2018)
# Results filed as inconclusive are left out. The source made the active and inactive calls. The call rests on the fitted dose curve; in most records, active means well fitted cell-killing curve with a large enough effect; inconclusive means small, poorly fitted or top-dose-only effect, or effect the other way; inactive means no such curve, though single readings can be large or run the other way.
# Tested on: Es-2
# Assay: Confirmatory qHTS for gynecologic anti-cancer compounds from libraries of approved drugs and bioactive compounds; further: nearly all actives have a fitted effect of over 55% in size
# Details: gynecologic cancer cell panel viability, ATPlite luminescence, 48 h; series mostly up to 57.6 µM; activity change, negative = viability loss: at the top concentration
# Summary of the method: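 Cells (1,000/well) were plated, left 16 h at 37 C/5% CO2, then given compound at 11 concentrations (1:3) from 57.5 uM to 0.977 nM for 48 h. ATPlite luminescence after 15 min at room temperature gave IC50 values.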
# On the % scale 0 is the no-effect control and ±100 the full control effect; potency means the concentration at half of the fitted maximal effect.
SMILES,"activity change, negative = viability loss",Potency
Cc1cc(Nc2nc(N[C@@H](C)c3ncc(F)cn3)ncc2Cl)n[nH]1,-7.91% (inactive),
OCCNC1CCCc2c1[nH]c1ccc(-c3ccccc3)cc21 (centres undefined),,19.3 µM (active)
O=c1c(-c2ccc(O)cc2)coc2cc(O)cc(O)c12,,17.2 µM (active)
CCN[C@H]1C[C@H](C)S(=O)(=O)c2sc(S(N)(=O)=O)cc21,0.905% (inactive),
CO[C@@]12[C@H](COC(N)=O)C3=C(C(=O)C(C)=C(N)C3=O)N1C[C@@H]1N[C@@H]12,12.2% (inactive),
Cc1cc(C2CCCCC2)n(O)c(=O)c1,,9.94 µM (active)
Cn1cc(-c2[nH]c3cc(NC(=O)[C@H](N)C4CCCCC4)cc4c3c2C=NNC4=O)cn1,,6.85 µM (active)
CC(Oc1cc(-n2cnc3ccc(CN4CCN(C)CC4)cc32)sc1C(N)=O)c1ccccc1C(F)(F)F (centres undefined),,3.43 µM (active)
CCCC(Nc1nc(-c2ccc(NC(=O)NCC)c(OC)c2)ncc1C)c1cccnc1 (centres undefined),,0.193 µM (active)
CC(Oc1ccc2[nH]nc(/C=C/c3cnn(CCO)c3)c2c1)c1c(Cl)cncc1Cl (centres undefined),,4.32 µM (active)
CNC1CCC(N(Cc2cccc(-c3ccncc3)c2)C(=O)c2sc3ccccc3c2Cl)CC1 (centres undefined),,24.3 µM (active)
Cc1cc(C(C)Nc2ccccc2C(=O)O)c2nc(N3CCOCC3)cc(=O)n2c1 (centres undefined),-20.9% (inactive),
COc1cc(Nc2ncc3c(n2)-c2ccc(Cl)cc2C(c2c(F)cccc2OC)=NC3)ccc1C(=O)O,22.5% (inactive),
Cc1cnc(Nc2ccc(OCCN3CCCC3)cc2)nc1Nc1cccc(S(=O)(=O)NC(C)(C)C)c1,,8.63 µM (active)
